Values without a mark were called inactive. The rule behind the calls is not given here.
Molecular target: CD276, Q5ZPR3
Sequence (Q5ZPR3 whole entry): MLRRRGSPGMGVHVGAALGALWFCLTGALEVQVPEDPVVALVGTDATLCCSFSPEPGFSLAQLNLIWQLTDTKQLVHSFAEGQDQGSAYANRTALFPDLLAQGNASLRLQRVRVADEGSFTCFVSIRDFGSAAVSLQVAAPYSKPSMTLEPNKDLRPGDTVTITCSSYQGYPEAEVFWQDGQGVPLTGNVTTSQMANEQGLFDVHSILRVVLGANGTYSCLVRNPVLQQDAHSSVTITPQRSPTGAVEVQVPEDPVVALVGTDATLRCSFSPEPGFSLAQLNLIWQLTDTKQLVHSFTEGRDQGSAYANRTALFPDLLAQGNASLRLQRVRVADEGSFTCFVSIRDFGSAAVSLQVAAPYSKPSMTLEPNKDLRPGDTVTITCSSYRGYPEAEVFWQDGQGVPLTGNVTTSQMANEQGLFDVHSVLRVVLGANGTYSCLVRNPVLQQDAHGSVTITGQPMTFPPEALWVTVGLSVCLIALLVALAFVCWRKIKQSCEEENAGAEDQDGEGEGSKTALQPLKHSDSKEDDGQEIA

B1: design_623_6e2e8b1f-5d9a-4413-9869-27a184816b12_254_dldesign_0_cycle1_af2pred (protein)
chain: DDLTQAQIALAAAQALIKNAKAVLEDKSASEETLKSAAEAMEVAIQLAKQAEKLAKKADPELAKKAKEVKKEAEKVKKELEKKI
- binding in a display sort: not found

B2: design_623_6e2e8b1f-5d9a-4413-9869-27a184816b12_258_dldesign_0_cycle1_af2pred (protein)
chain: ASEAAAQTITRGVAELRERFADLSPEALAALAAAQQAALLAAIQGDFEAAAAEVVRGAEAVGAISPHTEEIRALGRATAERILALA
- binding in a display sort: not found

B3: design_623_6e2e8b1f-5d9a-4413-9869-27a184816b12_262_dldesign_0_cycle1_af2pred (protein)
chain: GAAEARAQAEKTFAEAIEVGKEALKEAEKLKEKDKEKAEKYIKKINELLHELFRAMALSMTDPEAGLKAIEEQLKKLKEVLKEIKE
- binding in a display sort: not found

B4: design_623_6e2e8b1f-5d9a-4413-9869-27a184816b12_287_dldesign_0_cycle1_af2pred (protein)
chain: AAAAKAALAAAKAKADEVAKYAEEVDPELGKEIKAKQADLTKAAQDGLAISPALAKGAANMLAAYAESAKKKAEKLAKEK
- binding in a display sort: not found

B5: design_623_6e2e8b1f-5d9a-4413-9869-27a184816b12_532_dldesign_0_cycle1_af2pred (protein)
chain: AAVAAAIAAGEAAIKTVEALTKQAKTATPEERKAIAEQLRAAAVTLMNAAVASSPAYSPKFGAAAVEALQAAAEAG
- binding in a display sort: not found

B6: design_623_6e2e8b1f-5d9a-4413-9869-27a184816b12_569_dldesign_0_cycle1_af2pred (protein)
chain: NAAAQATVAAIVKQLRKRAEEEAGNPEIAKALKDGAEAVKEAGKKGIGAAVETLKETYAKVAELRAAQAAA
- binding in a display sort: not found

B7: design_623_6e2e8b1f-5d9a-4413-9869-27a184816b12_681_dldesign_0_cycle1_af2pred (protein)
chain: MEEIKEKAKELAETVEAIGEELAKFGLETGNENAITAGVNTAKHVAKYAERLSPEAGKIAEKTKEKVEKLGKKAKAEIAA
- binding in a display sort: not found

B8: design_623_6e2e8b1f-5d9a-4413-9869-27a184816b12_824_dldesign_0_cycle1_af2pred (protein)
chain: MEEKIKEAEKLYLEGLKAAGAAHAAIVKGDVAAAKKALEKLKEIAEKLKELGKESEEAKKIAENAEKLYEVTKAAVDAAAAA
- binding in a display sort: not found

B9: design_623_6e2e8b1f-5d9a-4413-9869-27a184816b12_873_dldesign_0_cycle1_af2pred (protein)
chain: SENVKKAKALAAKSKELLEKAKKGDAETAQKALKEISKLANELAKLATSSPAADQAATNAALAVAVEAAEEASKIAREKKA
- binding in a display sort: not found

B10: design_623_6e2e8b1f-5d9a-4413-9869-27a184816b12_890_dldesign_0_cycle1_af2pred (protein)
chain: SPAARLMEATYRRLEEALEKLERAEELSPEEVLEAARLAEANARFARLAGRQAAAEEGTAEAAEAAAKAEALAEEAEEKAREARERLE
- binding in a display sort: not found

B11: design_623_6e2e8b1f-5d9a-4413-9869-27a184816b12_997_dldesign_0_cycle1_af2pred (protein)
chain: EGEKLWKEAKALTDQAKALAAQAQATTDAAQAKQYAIEAAAATTEAMRLASEAARLLGPEKQEEANRLVQEATQALVAATQAAQALA
- binding in a display sort: not found

B12: design_623_6e2e8b1f-5d9a-4413-9869-27a184816b12_1170_dldesign_0_cycle1_af2pred (protein)
chain: MSQAVLNTAKIAIETAGRSSPEEAKKLVEQAVDIASSASDENKKELVKYAKELAKKDPSSKEFYEAAAKKIEATL
- binding in a display sort: not found

B13: design_623_6e2e8b1f-5d9a-4413-9869-27a184816b12_1233_dldesign_0_cycle1_af2pred (protein)
chain: DAATQAKVKELAEKALNGTPEEAYKATAEAFKISEQAGMEVLAAAAKGKPENAHAALSAYAAGLVAAKKAA
- binding in a display sort: not found

B14: design_623_6e2e8b1f-5d9a-4413-9869-27a184816b12_1242_dldesign_0_cycle1_af2pred (protein)
chain: AAARRTALGLQRGASVIAYAKEVGVPEAGRRAGLLVVLALAGGAALGAAAAAAAEALAEELAAAGYPGFGTFVRGILRAARAEAA
- binding in a display sort: not found

B15: design_623_6e2e8b1f-5d9a-4413-9869-27a184816b12_1249_dldesign_0_cycle1_af2pred (protein)
chain: AEAAKAAALEVLALAQEYYDQAKKNAAKIAPEKLKKADEAYAKALAALAAGDYGLAAHYAMLAYSYSSTGLQEA
- binding in a display sort: not found

B16: design_623_6e2e8b1f-5d9a-4413-9869-27a184816b12_1293_dldesign_0_cycle1_af2pred (protein)
chain: DAIRARAAEVKERAERLLEEGKRLPEIEEQVREMAESAKALADDALAAAATDPAQARLALAAAEALVRSLELLVERAKEEA
- binding in a display sort: not found

B17: design_623_6e2e8b1f-5d9a-4413-9869-27a184816b12_1303_dldesign_0_cycle1_af2pred (protein)
chain: AAAQADALTARGKELYAEGKKKYKEGKKEEAAKLFFEAANDYMRAASLYSKVDPAQAVAALEQMEKAIEEYKKAKE
- binding in a display sort: not found

B18: design_623_6e2e8b1f-5d9a-4413-9869-27a184816b12_1349_dldesign_0_cycle1_af2pred (protein)
chain: DRLREIAAALAKEVAEATGADPATTEKLAELLAAVLEANQQGPEAFAAAYSKLVDFTVSTGSDALLAKAGAAVSRGLRALG
- binding in a display sort: not found

B19: design_623_6e2e8b1f-5d9a-4413-9869-27a184816b12_1352_dldesign_0_cycle1_af2pred (protein)
chain: AAEARKAEAVARAKAAAQNAKLVAEGAGEAFAAEAAEVAALAKQAATSTAEEAEKLAEQAAAKTVAMTRAAIALHAAA
- binding in a display sort: not found

B20: design_623_6e2e8b1f-5d9a-4413-9869-27a184816b12_1355_dldesign_0_cycle1_af2pred (protein)
chain: AVAQQALATAQRNLERAKEYAKAGDVKAATAFATTAITLAQAVAATDPALAPQAQAIIDQAQAVIEEAKA
- binding in a display sort: not found

B21: design_623_6e2e8b1f-5d9a-4413-9869-27a184816b12_1410_dldesign_0_cycle1_af2pred (protein)
chain: SEELRERARELREEAERAEREAREAAERGDAERVREQLRRLSRLAAEAARLANQATAAGDEETAAEANEALARAVEAMERAQEWAE
- binding in a display sort: not found

B22: design_623_6e2e8b1f-5d9a-4413-9869-27a184816b12_1434_dldesign_0_cycle1_af2pred (protein)
chain: DAAAKELRERATALAGRTLLALARDPAEGERTLEEAVKELEALGKESGLEELAKEEAARLRAQYEAFRAVAEA
- binding in a display sort: not found

B23: design_623_6e2e8b1f-5d9a-4413-9869-27a184816b12_1445_dldesign_0_cycle1_af2pred (protein)
chain: EEAVLERIRALGEEGAALFQAAIKAAVAGDVAAAEALLKAGREKFEEAIALGEATSPRARELAEEVRRRMEAGEKIAQLAIEGAKA
- binding in a display sort: not found

B24: design_623_6e2e8b1f-5d9a-4413-9869-27a184816b12_1541_dldesign_0_cycle1_af2pred (protein)
chain: DFFEKALKAAKAALKKAEEALEKGKEDLAAAKAAVHQAQAAYVLASGLAVAAEAAGADPKVAKEAKELAEKAKELMEQGKKLAAKLA
- binding in a display sort: not found

B25: design_623_6e2e8b1f-5d9a-4413-9869-27a184816b12_1571_dldesign_0_cycle1_af2pred (protein)
chain: GEEAKKLAEEGDKLAEQGKAATPQEGLALLLEAAKKYSEAARLYREAGNEEEAAKAEAKLQEVNAQLNAAAKAAIAA
- binding in a display sort: not found

B26: design_623_6e2e8b1f-5d9a-4413-9869-27a184816b12_1572_dldesign_0_cycle1_af2pred (protein)
chain: KAEEVVKIVREAAREAKKDPEKAKEYANRALGALLDLAKAGSQEAALVASQGAAKIAKKITSGASAEEIAKALEEAAKKVEEAAKKE
- binding in a display sort: not found

B27: design_623_6e2e8b1f-5d9a-4413-9869-27a184816b12_1575_dldesign_0_cycle1_af2pred (protein)
chain: NAGQAVADALRAATEAERAAAAVDPALAAQARALLAKAMQAAVAGDDAEAIAYAAEVRALRDEVLARAAA
- binding in a display sort: not found

B28: design_623_6e2e8b1f-5d9a-4413-9869-27a184816b12_1663_dldesign_0_cycle1_af2pred (protein)
chain: GLEEFEKIVREAAEKVIENAGDPEKQREIVLEAAKKAEEAGYSATVGAGAINARVRAEGTPEAAAIAAEVYQELRDKERA
- binding in a display sort: not found

B29: design_623_6e2e8b1f-5d9a-4413-9869-27a184816b12_1669_dldesign_0_cycle1_af2pred (protein)
chain: SSALQTVKGYLALGKVAATAIRSGKVELGKELAEAAIKGALEAGKEHPEVAEEAEKAAEEIRKITEEALEEVEEA
- binding in a display sort: not found

B30: design_623_6e2e8b1f-5d9a-4413-9869-27a184816b12_1704_dldesign_0_cycle1_af2pred (protein)
chain: MEEALTEAFRAVAEMNRLAEEARKANPEAAEKAEEARREMSRLAIEAARSDAETAAELAKKIKEILEKTKKVVEELA
- binding in a display sort: not found

B31: design_623_6e2e8b1f-5d9a-4413-9869-27a184816b12_1750_dldesign_0_cycle1_af2pred (protein)
chain: DLLEQARIAANSTVALKKTTKEILAKSTPESAEKVAEVAVELAKQAKELGKKAGTKEAKELAKKAEKAAKEAVEAVKKAKA
- binding in a display sort: not found

B32: design_623_6e2e8b1f-5d9a-4413-9869-27a184816b12_1758_dldesign_0_cycle1_af2pred (protein)
chain: AEKVKELAKKAEELAKKAEKAAKESLAKAEKYAAKADELAREVNREAQKVATSGEAGEALLKALEAQAKARKALAEAKAKAEA
- binding in a display sort: not found

B33: design_623_6e2e8b1f-5d9a-4413-9869-27a184816b12_1798_dldesign_0_cycle1_af2pred (protein)
chain: AAAEEKTKAYEIALETAKLLTAAAALADELAATNPEAAALAAQARQLNVDLNKTAIAGELTLELAEEYLKKAKEIAARVKALAKAA
- binding in a display sort: not found

B34: design_623_6e2e8b1f-5d9a-4413-9869-27a184816b12_1921_dldesign_0_cycle1_af2pred (protein)
chain: SSVAAFLAAAAQAVKAAAEQGNLAAAAAFLRAAALASDPEAGKKLEALAKAAEAATAEEGKAIAKEGAKLLKELAEEVEAK
- binding in a display sort: not found

B35: design_623_6e2e8b1f-5d9a-4413-9869-27a184816b12_1942_dldesign_0_cycle1_af2pred (protein)
chain: AAAAATVAANAALAMAKKALEIAERAKKAGEEAPELAQSALQALDVAEALIAYATAISAAADAATKAKLAEAKKVVKEAREIAEKVIK
- binding in a display sort: not found

B36: design_623_6e2e8b1f-5d9a-4413-9869-27a184816b12_2025_dldesign_0_cycle1_af2pred (protein)
chain: GEERLLAAINEGARAILEVTAPESDAQRNAVVHAFILGMVRGPEQGLADLAAAAAALSPEVAKAAVEEATKIIERYLA
- binding in a display sort: not found

B37: design_623_6e2e8b1f-5d9a-4413-9869-27a184816b12_2057_dldesign_0_cycle1_af2pred (protein)
chain: MEVIEKLKEYGQQAIDILTGLAKAQPAVKDVAEPAAQEVREATKKAVERGEKEGEEAAKKEYEKVHALANAALARVSKLAAA
- binding in a display sort: not found

B38: design_623_6e2e8b1f-5d9a-4413-9869-27a184816b12_2159_dldesign_0_cycle1_af2pred (protein)
chain: AAAAAAKVAEAAAKAMLRTAKAILKESKASGGAKAPDALAAAEVALALADDLERQGGDPKTAEKLKKEAKAVAAEAKKVAA
- binding in a display sort: not found

From article PMC13494018
